Here are results for 21 compounds from PubChem BioAssay (NCATS).

Test [1] is described as follows: OV-KATE Cancer Cell Toxicity qHTS against the NCATS CANVASS Library (AID 1347345). Further: potency means the concentration at half of the fitted maximal effect. On activity change, negative = cytotoxicity: on the % scale 0 is the no-effect control and ±100 the full control effect. The essentials:
(§1)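 Cells were seeded at 1000 per well, allowed 4 h at 37 degrees C/5% CO2, then pin-treated with an 11-point compound series. After 72 h, viability was read as CellTiter-Glo luminescence following 15min at room temperature.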
A general note: In qHTS, concentration-response curves come from the screen itself.

Test [2] in a line: Panc-1005 Cancer Cell Toxicity qHTS against the NCATS CANVASS Library (AID 1347349). Further: nearly all actives have a fitted effect of over 60% in size. Further: potency means the concentration at half of the fitted maximal effect. On activity change, negative = cytotoxicity: on the % scale 0 is the no-effect control and ±100 the full control effect. A digest of the protocol: as §1
The nature of test [3]: G06 Cancer Cell Toxicity qHTS against the NCATS CANVASS Library (AID 1347368). Further: nearly all actives have a fitted effect of over 60% in size. Further: potency means the concentration at half of the fitted maximal effect. On activity change, negative = cytotoxic: on the % scale 0 is the no-effect control and ±100 the full control effect. The essentials: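 G06 dog glioma cells, 500 per well, exposed 72 hr at 37C, 5% CO2 to compounds in an 11-point series. Cytotoxicity read as ATP content by CellTiterGlo luminescence.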
The target in test [4] is Nuclear receptor subfamily 1 group I member 3 (Homo sapiens) (UniProt Q14994). As to the kind of experiment: qHTS for Constitutive Androstane Receptor (CAR) Agonist screened against the NCATS CANVASS Library (AID 1347373).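 Further: every well also contained 1.5 µM PK11195 alongside the test compound; 0% is about no effect.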 The essentials:
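HepG2 cells stably carrying hCAR and a CYP2B6-2.2kb luciferase reporter, treated 24hr at 37C with compounds plus 1.5uM PK11195; activation by ONE-Glo luminescence, viability by CellTiter-Fluor.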

Test [5] can be described thus: qHTS for activators of Nrf2/ARE signaling pathway screened against the NCATS CANVASS Library (AID 1347391). Further: nearly all actives have a fitted effect of over 60% in size. Further: potency means the concentration at half of the fitted maximal effect. On activation: 0% is about no effect. The essentials:
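ARE-bla HepG2 beta-lactamase reporter cells exposed to compounds for 16 h at 37C; CCF4 substrate 2 h, fluorescence at ex 405 nm, em 460/530 nm. Viability by CellTiter-Glo luminescence.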

Test [6] in a line: qHTS for ATAD5 Agonist screened against the NCATS CANVASS Library (AID 1347367).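 Further: luciferase reporter driven by ATAD5 which rises upon DNA damage; 0% is about no effect.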 The essentials: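 HEK293T cells stably carrying an ATAD5-controlled luciferase reporter (2000 cells/well) attached for 5 hr, then received compounds in an 11-point series for 16hr at 37C. Luminescence was read after a 30 min room-temperature reagent step.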
Test [7] can be described thus: qHTS for Antimalaria activity screened against the NCATS CANVASS Library (AID 1347380). Further: nearly all actives have a fitted effect of over 40% in size. Further: potency means the concentration at half of the fitted maximal effect.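 On activity change, negative = inhibition: Plasmodium falciparum strain Dd2 asexual parasites grown in red blood cells.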 A digest of the protocol:
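Red blood cells infected with P. falciparum Dd2 (2.5% hematocrit final, 0.3% parasitemia) were exposed to compounds in an 11-point qHTS series for 72 hr at 37C under 5% O2 and 5% CO2. Lysis buffer with SYBR Green was then added for 18 hr, and fluorescence was read at 485/535 nm.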

Test [8] is described as follows: qHTS assay for small molecule disruptors of mitochondrial membrane potential screened against the NCATS CANVASS Library (AID 1347389). Further: nearly all actives have a fitted effect of over 60% in size. Further: potency means the concentration at half of the fitted maximal effect. A digest of the protocol:
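HepG2 cells (2,000/well) plated overnight, then exposed to compounds in 11-point qHTS series for 1 h at 37C before 30 min Mito-MPS dye; depolarization read as fall in red aggregate (590 nm) to green monomer (535 nm) fluorescence.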

Test [9] is described as follows: HPAF-II 24hr Apoptosis Induction qHTS against the NCATS CANVASS Library (AID 1347356). Further: 0% is about no effect. The essentials: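 HPAF-II cells (500/well) exposed to compounds in 11-point series for 24 h at 37 degrees C; caspase-3/7 activity read by Caspase-Glo luminescence after 15 min at room temperature. Doxorubicin titration as control.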
Test [10] can be described thus: ZIKV-mCherry secondary qHTS for Zika virus inhibitors (AID 1347158). Further: top concentration of the series differs between compounds. The essentials: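 Vero cells (5,000/well) were given compound, then infected with ZIKV-mCherry at MOI 1 for 48–72 h at 37 °C. After PFA fixation and Hoechst staining, imaging gave percent mCherry-positive cells. The positivity threshold was RFU above 450, 3 SD over negative controls.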
The subject of test [11] is Zika virus NS2B-NS3 protease (linked). The experiment in a line: 384 well plate NINDS AMC confirmatory qHTS for Zika virus inhibitors (AID 1347163).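 Further: linked protease at 5 30 or 60 nM final depending on run; fluorescence of AMC released from Ac-VKTGKR-AMC peptide cleaved by the protease; top concentration of the series differs between compounds; 0% = no-inhibitor control and -100% = no-enzyme control; nearly all actives have a fitted effect of over 50% in size.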 A digest of the protocol: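 Linked NS2B-NS3 protease (final 5 nM, 30 nM or 60 nM) was preincubated with compounds (final up to 1 mM) for ~15 minutes. Ac-VKTGKR-AMC substrate (final 30 microM) then reacted for 25 minutes at room temperature in the dark. Fluorescence (ex 355/em 460 nm) was normalized to no-enzyme and no-inhibitor controls.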

Test [12] relates to Zika virus NS2B-NS3 protease (linked construct). The experiment in a line: 384 well plate NINDS Rhodamine confirmatory qHTS for Zika virus inhibitors (AID 1347164).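 Further: fluorescence from protease cleavage of Ac-LKRR-rhodamine 110 substrate; nearly all actives have a fitted effect of over 65% in size.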 Further: potency means the concentration at half of the fitted maximal effect.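 On activity change, negative = inhibition: top concentration of the series differs between compounds; plate controls were no-inhibitor control for no effect and no-enzyme control for full effect.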 A digest of the protocol: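 Linked protease at a final 5 nM, 30 nM or 60 nM was preincubated ~15 min with compounds, then given 10 microM Ac-LKRR-Rhodamine 110. Fluorescence (ex 485/em 538 nm) after 25 min in the dark at room temperature.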

Test [13] in a line: Tertiary RLuc qRT-PCR qHTS assay for Zika virus inhibitors (AID 1347169). Further: top concentration of the series differs between compounds; on the % scale 0 is the no-effect control and ±100 the full control effect; nearly all actives have a fitted effect of over 55% in size. A digest of the protocol: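 Vero cells (1,000 per well) plated overnight at 37 degrees C, treated with compound in DMSO, then infected with recombinant ZIKV-RLuc (Cambodian) at MOI 1-2 for 48-72 hrs. Live-cell Renilla luciferase substrate added; luminescence read after 1-1.5 hrs.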
(In qPCR the cycle at which signal appears reflects the starting amount.)

Test [14] can be described thus: qHTS Assay for Lipid Storage Modulators (AID 1519; calls by dose curve; on activity change, negative = inhibition: on the % scale 0 is the no-effect control and ±100 the full control effect). The settings on record: Drosophila S3 cells, BODIPY lipid droplet/cell ratio, laser cytometry, cells loaded with oleic acid. The essentials:
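Cells seeded at 5,000 per well were treated with compounds over a concentration series and loaded with oleic acid (400 uM, as added). Lipid droplet fluorescence (488 nm excitation, 500-530 nm channel) was read by laser-scanning cytometry and normalized to 20 uM Triacsin C.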

Inconclusive results are not listed. Calls of active or inactive are those of the source. Unless noted, the call rests on the fitted dose curve; in most records, active means well fitted curve in the direction sought with a large enough effect; inconclusive means small, poorly fitted or top-dose-only effect, or another doubt; inactive means no such curve, though single readings can be large; an effect the other way counts as inactive or inconclusive. Numbered stars: 1 amine (or outer) side, 2 acyl side, 3 side chain; on linkers, the order of the positions; unused ones are H or OH. Bridge positions count the residues as written; N and C are the ends. Square brackets hold non-standard residues; d marks the D form. Peptide text beside a SMILES is read from it. ξ: configuration not given here. Phe(3R-OH) = O=C([C@@H](N[*:1])[C@H](O[*:3])c1ccccc1)[*:2]; NMeTrp(4-OMe) = CN[C@@H](Cc1c[nH]c2cccc(OC)c12)C(=O)O; ξThr(3R)(O-yl) = C[C@@H](O[*:3])C(N[*:1])C(=O)[*:2]; NMeThr(3ξ) = CN[C@H](C(=O)O)C(C)O; NMeL = CN[C@@H](CC(C)C)C(=O)O; NMeV = CN[C@H](C(=O)O)C(C)C; ξIle = CC[C@H](C)C(N)C(=O)O; ξV = CC(C)C(N)C(=O)O

Chain of Nuclear receptor subfamily 1 group I member 3 (Homo sapiens) (Q14994 whole entry, looked up): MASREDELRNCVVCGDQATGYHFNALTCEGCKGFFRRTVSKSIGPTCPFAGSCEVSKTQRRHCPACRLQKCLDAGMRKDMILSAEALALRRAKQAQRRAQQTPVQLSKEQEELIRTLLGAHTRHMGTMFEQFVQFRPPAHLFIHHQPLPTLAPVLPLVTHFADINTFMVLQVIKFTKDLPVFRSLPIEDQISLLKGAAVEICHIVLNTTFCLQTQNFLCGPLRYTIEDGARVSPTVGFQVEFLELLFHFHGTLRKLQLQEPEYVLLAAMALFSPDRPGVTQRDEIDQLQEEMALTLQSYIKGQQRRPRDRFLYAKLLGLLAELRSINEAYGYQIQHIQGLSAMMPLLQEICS

As for `CN1C(=O)C2C(N=CN2C)N(C)C1=O` (configuration not stated), the Potency entry in test [1], in [2], in test [3] and in test [5] was “inactive” each time. Besides, the outcome in test [4] was inactive.
As for `C[C@@]12CCC[C@@](C)(C(=O)O)[C@H]1CC[C@]13C[C@H]4C[C@H](O[C@@]4(C)C1)[C@H]32`, the Potency result in test [1], in test [2], in [6], in test [3] and in [5] was “inactive” each time.
On to `CC(=O)NC[C@@H]1O[C@H](CC/C=C(C)/C(C)=C/C=O)[C@H](C)C[C@H]1O`, for which the Potency entry in test [1], in test [2], in test [3], in test [7] and in test [8] was “inactive” in each case.
With `COc1ccc2oc3c(OC)c(OC)c(OC)c(OC)c3c(=O)c2c1`, the activity change, negative = cytotoxicity in test [1] was -4.56% [at 7.64 µM] (inactive); in [2], -8.03% [at 7.64 µM] (inactive). Besides, in test [9], the caspase activation was 1.51% [at 9.19 µM] (inactive). The activation was 0.941% [at 9.19 µM] (inactive) in test [6] and 5.78% [at 9.19 µM] (inactive) in test [5]. The activity change, negative = cytotoxic in test [3] is -19.7% [at 9.19 µM] (inactive). Besides, the activity change, negative = inhibition in test [7] is -46.5% [at 5.73 µM] (inactive).
For `C/C=C/C(=O)[C@@H](C)C1=CC(=O)C2=C(O[C@@]34CC[C@H](O)C(C)(C)[C@@H]3CC[C@H](C)[C@@]4(C)C2)C1=O`, the Potency in test [1] is 8.38 µM (active); in test [2], 4.21 µM (active); in test [3], 3.32 µM (active); in test [8], 16.6 µM (active); in test [5] it was 1.86 µM (active). In addition, the result in test [4] was inactive.
On to `C[C@@H]1C(=O)[C@]23CC[C@H]1C[C@]21O[C@H]2C(C)(C)C=CC(=O)[C@]23COC1=O`, for which the Potency entry in [1], in test [2], in test [3], in test [7], in [8] and in test [5] was “inactive” each time. Moreover, the compound was called inactive in test [9].
In the case of `C=C1C[C@@]23C=CC(=O)[C@@](C)(CCC(=O)Nc4c(OC5O[C@H](CO)[C@@H](O)[C@H](O)[C@H]5O)ccc(C(=O)O)c4O)C2C[C@@H]1CC3` (some centres not stated), the Potency result in [1], in test [2], in test [6], in test [3], in test [7] and in [5] was “inactive” throughout. The outcome in [9] and in [4] was inactive.
Take `O=C(Nc1ccc(C(=O)OCc2cc(=O)n3nc(C4CC4)sc3n2)cc1)c1cccc(Cl)c1`: the Potency result in test [10], in test [11] and in test [12] was “inactive” each time.
`C[C@H]1C[C@@H]([C@@H]2CC[C@]34O[C@H](CC[C@@]35C[C@H](C)C(=O)O5)CN24)OC1=O`: the Potency result in test [1], in test [2], in [6], in test [3] and in test [5] was “inactive” each time. Further, the compound was called inactive in test [9] and in [4].
Consider `CO[C@H]1/C=C/CC[C@@H](S[C@@H]2O[C@H](CO)[C@@H](O)[C@H](O)[C@H]2O)CC(=O)O[C@@H](/C(C)=C/[C@H](C)C(=O)CCCC2CC(=O)NC(=O)C2)[C@@H](C)[C@@H]1O`, for which the Potency is 3.75 µM (active) in test [1], 4.21 µM (active) in test [2] and 1.48 µM (active) in test [3]. The Potency result in test [5] was “inactive”.
For the compound `CC[C@H](C)C(NC(=O)[C@@H](NC)C(C)C)C(=O)NC1C(=O)N(C)[C@@H](C(C)O)C(=O)N[C@@H](C(C)C)C(=O)N(C)[C@@H](CC(C)C)C(=O)NC(C(C)C)C(=O)N(C)[C@@H](C(C)C)C(=O)N(C)[C@@H](Cc2c[nH]c3cccc(OC)c23)C(=O)N[C@@H](C(C)C)C(=O)N[C@@H]([C@H](O)c2ccccc2)C(=O)N[C@@H](C(C)C)C(=O)O[C@@H]1C` (stereo partly drawn) (H-[NMeV][ξIle][ξThr(3R)(O-yl)][NMeThr(3ξ)]V[NMeL][ξV][NMeV][NMeTrp(4-OMe)]V[Phe(3R-OH)]V; ester 3-C), the Potency entry in test [1], in [2], in test [6] and in [5] was “inactive” throughout. The call in test [9] and in [4] was inactive.
For the compound `Cc1ccc(-c2nnc(Nc3ccc(S(N)(=O)=O)cc3)c3ccccc23)cc1S(=O)(=O)N1CCOCC1`, the Potency result in [10] and in test [13] was “inactive” in each case.
As for `COC(=O)c1ccc(NC(=O)CSc2ncc3c(n2)-c2cc(Cl)ccc2N(Cc2ccccc2)S3(=O)=O)cc1`, the Potency entry in test [10] and in [11] was “inactive” each time.
Turning to `CCOc1ccc(S(=O)(=O)Nc2cc3c(C(=O)OCc4ccccc4)c(C)oc3c3ccccc23)cc1`, in test [10], the Potency result is “inactive”. In addition, the Potency in [12] was 316 µM (active).
With `Cc1oc2c(cc(NS(=O)(=O)c3ccc(F)cc3)c3ccccc32)c1C(=O)OCc1ccccc1`, the Potency entry in test [10] is “inactive”. Moreover, in test [12], the Potency was 158 µM (active).
Consider `COc1cc(/C=C/C(=O)O)ccc1O`, for which the activity change, negative = inhibition in test [14] (at 57.5 µM (top of the series)) is 8.29% (inactive). Further, the max response in [14] (measured here: cell count channel max response) stood at 5.04%; in [14] (measured here: lipid channel max response), 17.5%. Further, the Potency entry in test [1], in test [2], in test [6], in [3], in [8] and in test [5] was “inactive” throughout. Moreover, the outcome in test [9] and in test [4] was inactive. For the same compound, in test [7], the Potency was 0.0033 µM (active).
Take `C[C@@H]1O[C@H](c2c(O)cc(O)c3c(=O)cc(-c4ccc(O)cc4)oc23)[C@H](O)[C@H](O)[C@H]1O`: the Potency result in [1], in [2], in [3], in test [8] and in [5] was “inactive” throughout. For the same compound, the compound was classed as inactive in test [9] and in [4].
Consider `O=Cc1ccc2n1C[C@@]1(OC2)O[C@H](CO)[C@@H](O)[C@@H]1O`, for which the Potency entry in test [1], in test [2], in test [6], in [3] and in test [5] was “inactive” throughout. Also, the outcome in test [9] was inactive.
As for `COc1ccc(CCCc2cc(O)c(OC)c(O)c2)c(O)c1O`, the Potency entry in [1], in test [2] and in test [6] was “inactive” in each case. Also, in test [9], the compound was classed as inactive. Moreover, the Potency in test [3] is 0.0148 µM (active).
In the case of `CC(O)/C=C/C1(O)C(C)(C)CC(O)CC1(C)O` (configuration not stated), the Potency entry in test [1], in test [2], in test [6], in test [3] and in [5] was “inactive” in each case.
`C/C=C/C=C/C1(O)C2C=C3C(=O)CC45C(=O)C(O)=C(C)C(=O)C4C1C1(C(=O)C(O)=C(C)C(=O)C351)C2C` (configuration not stated): the Potency result in [1], in [2], in test [6], in test [3], in test [8] and in [5] was “inactive” in each case.
